CRFR2-BP ag – agonists of human CRF-binding protein/CRF-R2 receptor complex | activation, % at 13.2 µM | HEK293 CRF-R2/CRF-BP, calcium dye fluorescence (FLIPR); percent of saturating CRF peptide response | AID 588473 | hit rate 0.46% among 350,000;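 active means activation of at least 50%, plus an integration ratio under a set limit after plate pattern correction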
CRFR2-BP antag – blocks CRF-induced signaling of the CRF-BP/CRF-R2 complex; HEK293 CRF-R2/CRF-BP, CRF-induced calcium fluorescence; inhibition, % at 11.8 µM; hit rate 0.59% among 350,000; AID 588475;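 active means inhibition of the ligand-induced calcium signal above about 50% at the single tested concentration, limit read from the data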
Cardiac RTF inh – cardiac RTF calcium desensitization. P19429+P45379. IANBD-labeled cardiac RTF, Ca2+ fluorescence. inhibition, % at 7.15 µM. hit rate 0.12% among 340,000. AID 493244;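 active means inhibition above the mean inhibition of all tested compounds plus 3 SD, cut at about 17% in these data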;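 further: assay run at fixed EC70 calcium of 1.6 mM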
cardiac RTF act – increases calcium sensitivity of human cardiac regulated thin filaments; P19429+P45379; IANBD-labeled TnC RTF fluorescence at EC20 calcium; 0% EC20 calcium, 100% full calcium; activation, % at 7.2 µM; hit rate 0.24% among 340,000; AID 493008;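 active means activation above the mean over all tested compounds plus 3 SD, cut at about 30% in these data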;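 further: rise in fluorescence read as greater calcium sensitivity of cardiac thin filaments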
Hits are given with their value. The list is not random: actives were taken first. Their share in the collection is about 1.3%.

`COc1ccc(CCn2c(O)c(C=Nc3ccc(F)cc3)c(=O)[nH]c2=O)cc1OC` gave CRFR2-BP ag inactive and CRFR2-BP antag inactive.
For COc1ccc(OC)c(-n2c(O)c(/C=C3\C=Nc4ccccc43)c(=O)[nH]c2=O)c1 the results were CRFR2-BP ag inactive, CRFR2-BP antag inactive, Cardiac RTF inh inactive and cardiac RTF act inactive.
`Cc1ccc(N2C(=O)NC(=O)/C(=C\C=C\c3ccco3)C2=O)cc1` gave CRFR2-BP ag inactive, CRFR2-BP antag inactive, Cardiac RTF inh inactive and cardiac RTF act inactive.
CCCCC(=O)N/N=C/c1c(O)n(CCc2ccccc2)c(=O)[nH]c1=O was read as CRFR2-BP ag inactive and CRFR2-BP antag inactive.
`O=C1NC(=O)N(c2ccc3c(c2)OCO3)C(=O)/C1=C/c1ccc(N2CCCC2)o1` gave CRFR2-BP ag inactive, CRFR2-BP antag inactive, Cardiac RTF inh inactive and cardiac RTF act 58.0.
Screening CCOc1ccc(N2C(=O)NC(=O)/C(=C\c3ccc(N4CCCCC4)o3)C2=O)cc1 returned CRFR2-BP ag 56.9, CRFR2-BP antag inactive, Cardiac RTF inh inactive and cardiac RTF act 112.5.
Cc1ccc2c(c1)Oc1ccccc1N=C2 was read as CRFR2-BP ag inactive and CRFR2-BP antag 65.0.
For C/C(=N\N=C(N)N)c1ccccc1 the results were CRFR2-BP ag inactive, CRFR2-BP antag inactive, Cardiac RTF inh inactive and cardiac RTF act inactive.
COc1ccc(-[n+]2c(-c3ccccc3)cc(-c3ccc(C)cc3)cc2-c2ccccc2)cc1 was read as CRFR2-BP ag 82.4, CRFR2-BP antag inactive, Cardiac RTF inh inactive and cardiac RTF act inactive.
Cn1c(=O)n(C)c2cc([N+](=O)[O-])c(N3CCNCC3)cc21 was read as CRFR2-BP ag inactive, CRFR2-BP antag inactive, Cardiac RTF inh inactive and cardiac RTF act inactive.
CCN(CC)c1ccc(N=Cc2c(O)n(Cc3ccco3)c(=O)[nH]c2=O)cc1 was read as CRFR2-BP ag 59.9, CRFR2-BP antag inactive, Cardiac RTF inh inactive and cardiac RTF act 78.6.
For CNc1cc(Cl)c2nonc2c1[N+](=O)[O-] the results were CRFR2-BP ag inactive, CRFR2-BP antag 75.5, Cardiac RTF inh inactive and cardiac RTF act inactive.
For COCCCn1c(-c2ccc(OC)cc2)cc(C(=O)NC2CCCCCCC2)c1C the results were CRFR2-BP ag inactive, CRFR2-BP antag 86.2, Cardiac RTF inh inactive and cardiac RTF act inactive.
Screening COc1ccc(-c2cc(-c3ccccc3)[n+](C)c(-c3ccccc3)c2)cc1 returned CRFR2-BP ag inactive, CRFR2-BP antag inactive, Cardiac RTF inh inactive and cardiac RTF act inactive.
CC[C@H](C)/C=C(C)/C=C/C1=CC2=C(Cl)C(=O)[C@@](C)(OC(C)=O)C(=O)C2=CO1 was read as CRFR2-BP ag inactive, CRFR2-BP antag inactive, Cardiac RTF inh 41.8 and cardiac RTF act inactive.
`Cc1nn(Cc2ccccc2)c(Cl)c1C(=O)NC1CCCc2ccccc21` (stereo unspecified) gave CRFR2-BP ag inactive, CRFR2-BP antag 90.5, Cardiac RTF inh inactive and cardiac RTF act inactive.
For Cc1ccccc1[N+](=O)[O-] the results were CRFR2-BP ag inactive, CRFR2-BP antag 51.3, Cardiac RTF inh inactive and cardiac RTF act inactive.
Screening O=C1NC(=S)N(c2ccc(F)cc2)C(=O)/C1=C\c1ccoc1 returned CRFR2-BP ag inactive, CRFR2-BP antag inactive, Cardiac RTF inh 26.9 and cardiac RTF act inactive.
O=C(O)Cn1cc(/C=C2\C(=O)NC(=O)N(c3ccc(Cl)cc3)C2=O)c2ccccc21 was read as CRFR2-BP ag inactive, CRFR2-BP antag inactive, Cardiac RTF inh inactive and cardiac RTF act inactive.
CN1C(=O)/C(=C/c2ccc(N3CCCCCC3)o2)C(=O)NC1=S was read as CRFR2-BP ag inactive, CRFR2-BP antag inactive, Cardiac RTF inh inactive and cardiac RTF act 86.5.
`C[C@]12CCC(=O)C(O)=C1CC[C@@H]1[C@@H]2CC[C@]2(C)C(=O)CC[C@@H]12` gave CRFR2-BP ag inactive, CRFR2-BP antag inactive, Cardiac RTF inh inactive and cardiac RTF act inactive.
`CC1(C)CC(=O)C(C2(O)C(=O)NC(=O)NC2=O)=C(O)C1` gave CRFR2-BP ag inactive, CRFR2-BP antag inactive, Cardiac RTF inh inactive and cardiac RTF act inactive.
Screening CCOc1ccc(-n2c(O)c(/C=C3\C=Nc4ccccc43)c(=O)[nH]c2=O)cc1 returned CRFR2-BP ag 107.8, CRFR2-BP antag inactive, Cardiac RTF inh inactive and cardiac RTF act inactive.
Screening COc1ccc(OC)c(N2C(=O)NC(=O)/C(=C/c3ccc([N+](=O)[O-])s3)C2=O)c1 returned CRFR2-BP ag inactive, CRFR2-BP antag inactive, Cardiac RTF inh inactive and cardiac RTF act inactive.
Cc1ccccc1N1CCN(C2CCCN(C(=O)COc3ccccc3)C2)CC1 (stereo unspecified) was read as CRFR2-BP ag inactive, CRFR2-BP antag inactive, Cardiac RTF inh inactive and cardiac RTF act inactive.
For CCn1c(=O)cc(SCC(=O)N2CCC3(CC2)OCCO3)c2ccccc21 the results were CRFR2-BP ag inactive, CRFR2-BP antag inactive, Cardiac RTF inh inactive and cardiac RTF act inactive.
`O=S(=O)(c1ccc(Cl)cc1)N1Cc2ccccc2-n2nncc2C1` gave CRFR2-BP ag inactive and CRFR2-BP antag inactive.
CCn1c(O)c(C=Nc2cc(Cl)ccc2Cl)c(=O)n(CC)c1=O was read as CRFR2-BP ag inactive, CRFR2-BP antag inactive, Cardiac RTF inh inactive and cardiac RTF act inactive.
Screening CCC1CO/C(=C(\C(Cl)=C(Cl)Cl)[N+](=O)[O-])N1Cc1ccc(Cl)nc1 (stereo unspecified) returned CRFR2-BP ag inactive, CRFR2-BP antag inactive, Cardiac RTF inh inactive and cardiac RTF act inactive.
`CC(C)(C)c1ccc(O)c(N=Cc2c(O)ccc3ccccc23)c1` gave CRFR2-BP ag 60.3, CRFR2-BP antag inactive, Cardiac RTF inh inactive and cardiac RTF act inactive.
Cc1ccc(N2C(=O)NC(=O)/C(=C\c3ccoc3)C2=O)cc1 was read as CRFR2-BP ag 53.6, CRFR2-BP antag inactive, Cardiac RTF inh inactive and cardiac RTF act inactive.
For Cn1c(O)c(/C=C/C=Nc2ccccc2)c(=O)n(C)c1=O the results were CRFR2-BP ag 84.8, CRFR2-BP antag inactive, Cardiac RTF inh inactive and cardiac RTF act inactive.
For CN1CCN(c2ccc(/C=C3\C(=O)NC(=S)N(c4cccc(Br)c4)C3=O)o2)CC1 the results were CRFR2-BP ag 163.8, CRFR2-BP antag inactive, Cardiac RTF inh inactive and cardiac RTF act 96.6.
Screening CC(=O)N1N=C2C3CCN(CC3)C2C1c1cccc2ccccc12 (stereo unspecified) returned CRFR2-BP ag 81.4, CRFR2-BP antag inactive, Cardiac RTF inh inactive and cardiac RTF act inactive.
`CCCCn1c(O)c(/C=C/C=Nc2ccccc2)c(=O)[nH]c1=O` gave CRFR2-BP ag 112.8, CRFR2-BP antag inactive, Cardiac RTF inh inactive and cardiac RTF act inactive.
Screening Cc1ccc2c(c1)CNc1ccccc1O2 returned CRFR2-BP ag inactive, CRFR2-BP antag inactive, Cardiac RTF inh inactive and cardiac RTF act inactive.
Screening CCC1CN2CCc3cc(OC)c(OC)cc3C2CC1CC1NCCc2c1[nH]c1ccc(O)cc21 (stereo unspecified) returned CRFR2-BP ag inactive, CRFR2-BP antag 50.9, Cardiac RTF inh inactive and cardiac RTF act inactive.

High-throughput results: PubChem BioAssay, several laboratories
